The inhibition is the drop in the measured response relative to a control, in per cent.

The source made the active and inactive calls. No rule for the calls is given here.

The values that follow come from PubChem BioAssay.

Sequence of Pantothenate synthetase (Mycobacterium tuberculosis (strain ATCC 25618 / H37Rv)) (P9WIL5 whole entry, looked up): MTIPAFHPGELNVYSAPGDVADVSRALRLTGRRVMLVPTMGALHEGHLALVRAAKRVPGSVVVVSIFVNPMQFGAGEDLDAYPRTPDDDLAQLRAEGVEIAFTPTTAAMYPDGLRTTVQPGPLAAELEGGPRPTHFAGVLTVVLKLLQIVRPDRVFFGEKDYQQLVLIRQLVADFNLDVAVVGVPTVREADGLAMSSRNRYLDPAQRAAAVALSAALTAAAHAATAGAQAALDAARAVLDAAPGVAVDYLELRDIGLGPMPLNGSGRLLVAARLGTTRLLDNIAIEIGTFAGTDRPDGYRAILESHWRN

This assay concerns the target Pantothenate synthetase (Mycobacterium tuberculosis (strain ATCC 25618 / H37Rv)) (UniProt P9WIL5). The assay is described as follows: Coupled enzyme confirmation of inhibitors against recombinant Mtb PanC (AID 375).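 Also: 0% = full reaction with vehicle and 100% = no enzyme background.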 Conditions: coupled enzyme assay; at 10 µM, stronger effect = higher value.
Consider `Cc1ccc(-c2nc(-c3cccnc3)no2)c(C)c1`, for which the inhibition is 5% (inactive).
As for `COc1ccccc1-n1c(SCC(N)=O)nnc1-c1ccccc1`, the figure is 0% (inactive); as for `Cc1nn(C)c(C)c1NC(=O)CCSc1nc(-c2ccco2)cc(C(F)(F)F)n1`, 6% (inactive); as for `CCOc1cc(C(=O)N(C)Cc2cc3cc(OC)ccc3[nH]c2=O)cc(OCC)c1OCC`, 0% (inactive).
As for `CCC(=O)O[C@]1(C(=O)CCl)[C@@H](C)C[C@H]2[C@@H]3CCC4=CC(=O)C=C[C@]4(C)[C@@]3(F)[C@@H](O)C[C@@]21C`, the figure is 0% (inactive); as for `CCOc1ncccc1C(=O)OCC(=O)N1CC(=O)Nc2ccccc21`, 0% (inactive); as for `CC1(C)CC(=O)C(C=NCc2ccc3c(c2)OCO3)=C(O)C1`, 5% (inactive).
With `O=C1c2cccnc2C(O)N1Cc1ccc(F)cc1` (stereo unspecified), the inhibition is 9% (inactive).
For `CC(=O)C1=C(C)NC(=O)NC1c1cccc(O)c1` (stereo unspecified), the inhibition was 8% (inactive).
In the case of `CCOC(=O)c1cc2sccc2n1Cc1ccccc1` it was 1% (inactive); in that of `O=C(NCc1ccc(F)cc1)c1cc(-c2ccco2)on1`, 6% (inactive).
As to `CCCSC1=C(C#N)C(c2cc(OC)ccc2OC)CC(=O)N1` (stereo unspecified), the inhibition was 14% (inactive).
For `Cc1nn(-c2ccccc2)c2c1C(c1c(C)[nH]c(C#N)c1C)C(C#N)=C(N)O2` (stereo unspecified), the inhibition is 1% (inactive).
In the case of `CC(=O)Nc1ccc(S(=O)(=O)N(CC(=O)O)Cc2ccccc2)cc1` it was 7% (inactive); in that of `COC(=O)CC(C(=O)Nc1cc(C(=O)OC)cc(C(=O)OC)c1)N1CCN(C)CC1` (stereo unspecified), 3% (inactive); in that of `O=C(CCN1CCN(c2ccc(F)cc2)CC1)Nc1ccccc1F`, 1% (inactive).
